Rows were chosen to be rich in hits. Some 6.7% of all compounds tested hit in one or more screens of this group.
Pf Dd2 growth: inhibitors of Plasmodium falciparum Dd2 growth. P. falciparum Dd2 growth, SYBR Green, 72 h; active compounds read low. activity change, % at 10 µM. 94,000 compounds, 2.3% hits; in the data active means activity change below about -80%; inconclusive means no clear call, values can overlap the other calls
T cruzi growth-1: blocks T. cruzi growth in NIH3T3 culture. T. cruzi beta-gal in NIH3T3, GalScreen luminescence, 90 h. inhibition, % at 8.34 µM. 77,000 compounds, 5.9% hits. AID 624255;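 active means mean inhibition above about 93%, with at least 55% of replicates each passing it, limit read from the data, passing the limit was not always enough; inconclusive means only one of those two conditions holds; inactive means neither condition holds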
C diff growth: C. difficile growth inhibition | 86,000 compounds, 0.25% hits | growth activity, negative = inhibition, % at 16 µg/mL (by protocol) | Clostridium difficile clinical isolate growth, OD600, 24 h; active compounds read low;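 active means mean growth activity at or below -80% and every replicate also at or below -80%; inconclusive means mean at or below -80% but some replicate above -80%; inactive means mean growth activity above -80%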;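 further: 0% = DMSO wells and -100% = levofloxacin 16 µg/mL wells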
T cruzi growth-2: inhibitors of T. cruzi proliferation; inhibition, % at 8.35 µM; T. cruzi beta-gal in NIH3T3, GalScreen luminescence, 90 h; shares compounds with T cruzi growth-1; 5,600 compounds, 72% hits;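 active means mean replicate inhibition above about 95% and at least 55% of replicates individually reaching it, limit read from the data; inconclusive means only one of the two criteria is met; inactive means neither criterion is met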
T cruzi growth-3: inhibitors of T. cruzi proliferation | inhibition, % at 2.09 µM | T. cruzi beta-gal in NIH3T3, GalScreen luminescence, 90 h | shares compounds with T cruzi growth-1 | 5,600 compounds, 21% hits;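 active means mean inhibition above about 95%, with at least 55% of replicates also reaching it, limit read from the data; inconclusive means meets just one of the two conditions; inactive means meets neither condition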;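 further: plate controls were neutral control median for no effect and positive control median for full effect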
NIH3T3 tox: cytotoxicity in mouse NIH/3T3 fibroblasts; AID 651742; shares compounds with T cruzi growth-1; cytotoxicity (signal decrease), % at 8.35 µM; NIH/3T3 viability, CellTiter-Glo ATP luminescence, 90 h; 5,600 compounds, 14% hits;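 active means mean signal decrease across replicates above about 35% based on untreated-well scatter, with enough replicates individually passing, limit read from the data; inconclusive means no rule stated though some were filed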;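 further: 0% = median of neutral control wells and 100% = median of positive control wells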
3T3 cytotox 2: cytotoxicity in mouse NIH/3T3 fibroblasts; shares compounds with T cruzi growth-1; NIH/3T3 viability, CellTiter-Glo ATP luminescence, 90 h; inhibition, % at 24.9 µM; 5,600 compounds, 56% hits;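 active means mean loss of cell viability signal at or above a set limit, and enough replicates individually reaching it; inconclusive means meets only the mean limit or only the replicate share; inactive means meets neither condition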;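 further: 0% = median of neutral control wells and 100% = median of positive control wells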
The depositor's hits bear a star; ? = inconclusive; nt = no result shown.

SMILES | Pf Dd2 growth | T cruzi growth-1 | C diff growth | T cruzi growth-2 | T cruzi growth-3 | NIH3T3 tox | 3T3 cytotox 2
O=C(Nc1ccccc1)N[C@@H]1CC[C@H](CCNS(=O)(=O)c2cccc(F)c2)O[C@@H]1CO | -16.0 | 11.2 | -0.7 | nt | nt | nt | nt
C[C@@H]1CN([C@H](C)CO)C(=O)c2cc(NC(=O)C3CCCCC3)ccc2O[C@@H](C)CCCCO[C@H]1CN(C)Cc1ccncc1 | -12.1 | 102.7* | -3.6 | 65.0 | 32.5 | 0.2 | 2.6
C[C@@H]1CN([C@@H](C)CO)S(=O)(=O)c2ccc(C#Cc3ccc(F)cc3)cc2O[C@H]1CN(C)S(=O)(=O)c1ccc(F)cc1 | -67.8 | 115.1* | 2.9 | 103.3* | 116.0* | ? | 55.3*
C[C@@H]1CCCCO[C@@H](CN(C)Cc2ccccc2)[C@@H](C)CN([C@@H](C)CO)C(=O)c2cc(NS(=O)(=O)c3ccccc3)ccc2O1 | -28.3 | -5.5 | nt | nt | nt | nt | nt
CCCC#Cc1cnc2c(c1)C(=O)N([C@H](C)CO)C[C@@H](C)[C@@H](CN(C)C(=O)Nc1cccc(F)c1)O2 | -36.0 | 66.2 | 14.5 | nt | nt | nt | nt
C[C@@H]1CCCCO[C@@H](CN(C)C(=O)C2CCCCC2)[C@H](C)CN([C@H](C)CO)C(=O)c2cc(NC(=O)Nc3cccc4ccccc34)ccc2O1 | -41.0 | ? | -5.3 | 109.5* | 105.0* | -39.5 | -21.9
C[C@@H]1CN([C@H](C)CO)C(=O)c2cc(NC(=O)c3ccncc3)ccc2O[C@@H](C)CCCCO[C@H]1CN(C)Cc1ccccc1 | -21.7 | 98.1* | -3.2 | 58.8 | -33.2 | -4.9 | 1.4
COCC(=O)Nc1ccc2c(c1)C(=O)N(C)C[C@@H](OC)[C@H](C)CN(C(=O)c1ccccc1F)[C@@H](C)CO2 | -47.4 | -2.7 | nt | nt | nt | nt | nt
O=C(C[C@@H]1CC[C@H]2[C@@H](COC[C@H](O)CN2Cc2cccc(F)c2)O1)NCC1CCCCC1 | -0.5 | -35.6 | -0.1 | nt | nt | nt | nt
CCCN1C[C@H](C)[C@@H](OC)CN(C)C(=O)c2ccc(NC(=O)c3ccc(F)cc3)cc2OC[C@H]1C | -17.6 | -15.7 | -2.9 | nt | nt | nt | nt
CC(C)NC(=O)Nc1ccc2c(c1)CC(=O)N([C@@H](C)CO)C[C@@H](C)[C@H](CN(C)S(=O)(=O)c1ccc(Cl)cc1)O2 | -21.1 | 42.5 | -2.7 | nt | nt | nt | nt
CO[C@@H]1CC[C@H]2CCN(C)C(=O)[C@H](C)N(C)C(=O)c3cc(C#N)ccc3OC[C@H]1O2 | nt | 20.6 | 0.1 | nt | nt | nt | nt
COc1cccc(S(=O)(=O)Nc2ccc3c(c2)OC[C@@H](C)N(Cc2ccccc2F)C[C@@H](C)[C@H](OC)CN(C)C3=O)c1 | -41.6 | 96.1* | nt | 105.0* | 32.2 | 2.1 | -6.0
CC(C)C#Cc1ccc2c(c1)O[C@H](CN(C)C(=O)c1cccc(F)c1)[C@H](C)CN([C@@H](C)CO)S2(=O)=O | -55.7 | 118.3* | 7.1 | 108.6* | 92.3 | 27.9 | 78.1*
Cc1noc(C)c1S(=O)(=O)Nc1ccc2c(c1)C(=O)N([C@@H](C)CO)C[C@@H](C)[C@H](CN(C)Cc1ccc(C(F)(F)F)cc1)OCCCC[C@@H](C)O2 | -46.3 | 108.1* | nt | 103.0* | 116.2* | -51.1 | 105.4*
CO[C@@H]1CN(C)C(=O)c2ccc(NC(=O)c3ccccn3)cc2OC[C@@H](C)N(C(=O)Nc2ccccc2Cl)C[C@H]1C | 6.2 | -31.7 | nt | nt | nt | nt | nt
CO[C@@H]1CN(C)C(=O)c2cc(NC(=O)C3CCCC3)ccc2OC[C@H](C)N(C(C)=O)C[C@@H]1C | -16.5 | 23.7 | -10.0 | nt | nt | nt | nt
CCC(=O)N(C)C[C@@H]1[C@@H](c2ccc(-c3ccccc3F)cc2)[C@H](CO)N1C(C)=O | -0.3 | 19.9 | -6.6 | nt | nt | nt | nt
CCNC(=O)C[C@H]1CC[C@H]2[C@H](COc3ccc(NC(=O)Nc4ccccc4OC)cc3C(=O)N2C)O1 | -16.9 | 23.7 | 1.7 | nt | nt | nt | nt
COc1ccc(S(=O)(=O)N(C)C[C@@H]2Oc3ncc(C#Cc4ccc(OC)c(OC)c4)cc3C(=O)N([C@H](C)CO)C[C@@H]2C)cc1 | -77.6 | 110.6 | 0.0 | nt | nt | nt | nt
COc1ccc2c3c([nH]c2c1)[C@@H](CO)N(C(=O)CC1CC1)CC31CCN(Cc2cncnc2)CC1 | 48.0 | nt | nt | nt | nt | nt | nt
C[C@@H]1CN([C@@H](C)CO)C(=O)c2cccc(NS(=O)(=O)c3ccc(F)cc3)c2O[C@@H]1CN(C)C(=O)Nc1ccccc1 | -22.1 | 14.3 | 0.3 | nt | nt | nt | nt
C[C@H](CO)N1C[C@H](C)[C@H](CN(C)CC2CC2)Oc2cc(-c3cccc(F)c3)ccc2S1(=O)=O | -37.9 | 10.1 | 3.9 | nt | nt | nt | nt
Cc1ccc(S(=O)(=O)N(C)C[C@H]2OCCCC[C@H](C)Oc3ccc(NC(=O)NC(C)C)cc3C(=O)N([C@H](C)CO)C[C@@H]2C)cc1 | -52.3 | 0.0 | -2.0 | nt | nt | nt | nt
C[C@@H]1CCCCO[C@H](CN(C)Cc2ccc3c(c2)OCO3)[C@@H](C)CN([C@H](C)CO)C(=O)c2cc(NC(=O)Nc3cccc4ccccc34)ccc2O1 | 16.2 | 90.8 | nt | nt | nt | nt | nt
SMILES | Pf Dd2 growth | T cruzi growth-1 | C diff growth | T cruzi growth-2 | T cruzi growth-3 | NIH3T3 tox | 3T3 cytotox 2
O=C(C[C@@H]1C=C[C@@H](NC(=O)CC2CC2)[C@H](CO)O1)NCC(F)(F)F | 9.5 | 44.3 | 3.0 | nt | nt | nt | nt
CN1C(=O)c2cc(NC(=O)c3ccc(C(F)(F)F)cc3)ccc2OC[C@@H]2O[C@@H](CC(=O)NC3Cc4ccccc4C3)CC[C@H]21 | -12.2 | 99.8* | 36.4 | 105.8* | 48.6 | ? | 43.0*
CO[C@@H]1CN(C)C(=O)c2cc(NC(=O)Nc3cc(Cl)cc(Cl)c3)ccc2OC[C@@H](C)NC[C@@H]1C | nt | 23.9 | nt | nt | nt | nt | nt
COc1cccc(-c2ccc([C@H]3[C@@H](CO)N4CCCCN(C(=O)c5ccc6c(c5)OCO6)C[C@H]34)cc2)c1 | -18.5 | 109.8* | 2.4 | 105.4* | 87.1 | 33.1 | 106.1*
COc1ccccc1NC(=O)N1CC[C@@H]2[C@H]1c1cc(-c3ccc(F)cc3)ccc1N(C)[C@H]2CO | -13.8 | 84.5 | 14.9 | nt | nt | nt | nt
COc1ccc(CN(C)C[C@H]2OCCCC[C@@H](C)Oc3ccc(NC(=O)C4CCCCC4)cc3C(=O)N([C@H](C)CO)C[C@H]2C)cc1 | -66.3 | 103.7* | nt | 102.4* | 60.3 | 14.8 | 96.1*
C[C@H](CO)N1C[C@H](C)[C@H](CN(C)C(=O)Nc2ccc(C(F)(F)F)cc2)Oc2ccc(NS(=O)(=O)c3ccc(F)cc3)cc2C1=O | -5.5 | 19.5 | -8.2 | nt | nt | nt | nt
COc1ccc(CN(C)C[C@@H]2OCCCC[C@H](C)Oc3ccc(NC(=O)Nc4ccc5c(c4)OCO5)cc3C(=O)N([C@H](C)CO)C[C@@H]2C)cc1 | -67.6 | 100.6* | nt | 94.0 | 106.4* | 30.1 | 107.1*
Cc1cccc(S(=O)(=O)N2C[C@H](O)COC[C@@H]3O[C@H](CC(=O)Nc4ccc(-c5ccccc5)cc4)CC[C@H]32)c1 | -60.0 | 111.7* | 29.7 | 101.8* | 106.6* | 10.2 | 15.9
C[C@H](CO)N1C[C@H](C)[C@H](CN(C)C(=O)Nc2ccc(F)cc2)Oc2cc(-c3ccc(F)cc3)ccc2S1(=O)=O | -51.4 | 118.9* | nt | 104.5* | 74.5 | 10.8 | 56.0*
